IL-1B inflam inh: qHTS for Inhibitors of Inflammasome Signaling: IL-1-beta AlphaLISA Primary Screen; THP-1 LPS/ATP IL-1B secretion, AlphaLISA, 16 h; hits give low values; activity change, % at 57.5 µM; AID 743279, 2014; 360,000 compounds, 4.7% hits; in the data active = activity change below about -50%; inconclusive = mostly about -30% to -49%
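THP-1 cells pretreated 1 hr with compounds (up to 57.5 uM final), then stimulated with LPS (250 ng/mL final) plus ATP (1.25 mM final); secreted IL-1B measured by AlphaLISA after 16 hr, decreased signal indicating inhibition.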
TDP1 cell noCPT: qHTS for Inhibitors of human tyrosyl-DNA phosphodiesterase 1 (TDP1): qHTS in cells in absence of CPT. DT40 Tdp1-/- hTDP1 cells, no CPT, ATP luminescence, 48 h. Potency, µM (series often up to 46.2 µM), usual class: inhibitors. 420,000 compounds, 15% hits; note: nearly all actives have a fitted effect of over 55% in size
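Readout: luminescence from CellTiter-Glo after 30 min in the dark at RT. Cells: DT40 Tdp1-/- with stable hTDP1, 400/well. Exposure: compounds alone, ≥48 hr, 37 °C.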
HepG2 viability: qHTS for Inhibitors of TGF-b: Cytotox Counterscreen | HepG2 CAGA-GFP viability, ATP luminescence, 18 h | Potency, µM (series often up to 46.1 µM), hits mostly cytotoxic | 410,000 compounds, 0.76% hits | AID 588856, 2011
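HepG2 CAGA-GFP cells (1000/well, DMEM with 1% FBS) received compound, then TGF-beta at 500 pg/mL final, and were incubated 18 hours at 37 degrees C. Viability was read by CellTiter-Glo luminescence. Media-only wells were set as complete cell-killing and DMSO as no toxicity.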
TDP1 block: qHTS Assay for Inhibitors of Tyrosyl-DNA Phosphodiesterase (TDP1); AID 485290, 2010; Potency, µM (highest dose often 130 µM), hits mostly inhibitors; 350,000 compounds, 0.28% hits; Tyrosyl-DNA phosphodiesterase 1 (Homo sapiens), Q9NUW8; recombinant TDP1, AlphaScreen DNA substrate cleavage; note: nearly all actives have a fitted effect of over 40% in size
Target sequence (Q9NUW8 whole entry, looked up): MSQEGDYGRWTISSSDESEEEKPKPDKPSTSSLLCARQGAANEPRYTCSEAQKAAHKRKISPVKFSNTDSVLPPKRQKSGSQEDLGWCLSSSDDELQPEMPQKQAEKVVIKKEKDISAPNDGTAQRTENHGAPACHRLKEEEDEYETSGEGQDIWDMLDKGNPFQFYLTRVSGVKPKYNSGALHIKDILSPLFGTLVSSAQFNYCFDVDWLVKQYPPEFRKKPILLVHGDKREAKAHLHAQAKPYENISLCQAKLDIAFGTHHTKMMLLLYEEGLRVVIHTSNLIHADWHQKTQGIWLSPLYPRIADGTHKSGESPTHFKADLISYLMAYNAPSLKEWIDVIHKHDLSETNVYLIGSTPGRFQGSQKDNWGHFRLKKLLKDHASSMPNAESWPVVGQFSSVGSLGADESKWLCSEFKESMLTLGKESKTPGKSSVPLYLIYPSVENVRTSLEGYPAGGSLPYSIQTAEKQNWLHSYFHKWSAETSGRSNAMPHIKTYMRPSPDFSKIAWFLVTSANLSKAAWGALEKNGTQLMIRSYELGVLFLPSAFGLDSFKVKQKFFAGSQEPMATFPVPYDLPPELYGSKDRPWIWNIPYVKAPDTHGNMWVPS
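E. coli-derived human Tdp1, 1 nM final. Cpd preinc 15 min RT; substrate 15 nM final, 5 min RT; AS bead mix 10 ug/ml final, 10 min RT. Signal loss = tyrosine-FITC cleavage. No-enzyme wells = max signal.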
DT40 TDP1 CPT: qHTS for Inhibitors of human tyrosyl-DNA phosphodiesterase 1 (TDP1): qHTS in cells in presence of CPT; chicken DT40 Tdp1-/-;hTDP1 cells + 20 nM CPT, ATP luminescence, 48 h; Potency, µM (series often up to 46.2 µM), most hits filed as inhibitors; AID 686979, 2013; 420,000 compounds, 12% hits; note: nearly all actives have a fitted effect of over 55% in size
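Chicken DT40 Tdp1-/- cells stably complemented with human TDP1 were seeded at 400 cells/well in medium containing 20 nM camptothecin, exposed to pin-transferred compounds, and grown at 37 °C for at least 48 hr. Viability was read as ATP luminescence.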
TGFb SMAD3 inh: qHTS for Inhibitors of TGF-b; 410,000 compounds, 1.2% hits; Potency, µM (series often up to 46.1 µM), usual class: inhibitors; HepG2 CAGA-GFP TGF-b/SMAD3 reporter, GFP fluorescence, 18 h; TGF-beta stimulated, 500 pg/mL final; note: nearly all actives have a fitted effect of over 65% in size
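GFP signal (ex488/em500-530) from TGF-beta-stimulated HEPG2 CAGA-GFP cells, 500 pg/mL final, 18 h at 37 degrees C in DMEM plus 1% FBS, normalized to unstimulated and DMSO-stimulated controls.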
A number is an active result; . = inactive; ? = inconclusive; / = not tested or not shown; [ ] = dose if it differs, or a comment. The list is not random: actives were taken first. Their share in the collection is about 19%. Unless noted, calls come from the whole dose curve; as a rule, active = well fitted curve in the direction sought with a large enough effect; inconclusive = small, poorly fitted or top-dose-only effect, or another doubt; inactive = no such curve, though single readings can be large; an effect the other way counts as inactive or inconclusive.

SMILES	IL-1B inflam inh	TDP1 cell noCPT	HepG2 viability	TDP1 block	DT40 TDP1 CPT	TGFb SMAD3 inh
O=C(NCc1ccc(F)cc1)C(c1ccco1)N(C(=O)c1csnn1)c1ccccc1 (configuration not stated)	.	?	.	.[0.0935 µM]	.	.
O=C(/C=C/c1ccc(-c2cccc([N+](=O)[O-])c2)o1)N1CCOCC1	.	18µM	.	.	16µM	.
CCOC(=O)N1CCc2c(sc(NCc3ccc(N(C)C)cc3)c2C(=O)Nc2ccc(OC)cc2)C1	/	?	.	.	21µM	?
COCC(C)NC(=O)c1cc2c(=O)n3cccc(C)c3nc2s1 (configuration not stated)	/	.	.	.	.	.
O=C(NCc1ccc(F)cc1)C1CCN(C(=O)c2ccc(-n3ccc4ccccc43)s2)CC1	/	15µM	.	.	16µM	?
Cn1cc(C(c2ccccc2OCC(=O)O)c2cn(C)c3ccccc23)c2ccccc21	.	16.4µM	.	/	11.6µM	.
Cn1c(-c2ccc(F)cc2)cnc1NCc1ccc(F)cc1F	.	?	.	/	.	.
COc1ccc(NC(=O)C2Cc3c(-c4ccccc4)ccnc3O2)cc1OC (configuration not stated)	?	4.6µM	.	/	?	.
Cc1nnsc1C(=O)NC1CCCc2c1cnn2-c1cc(F)cc(F)c1 (configuration not stated)	.	.	.	.	.	.
CCOC(=O)/C=C1\CC(C(=O)OCC)Oc2ccccc21 (configuration not stated)	.	.	.	.	.	.
COc1ccc(CNC(=O)CN(Cc2ccco2)C(=O)CNS(=O)(=O)c2ccccc2)cc1	-67	.	.	/	?	.
O=C(CSc1nc2c([nH]c3ccccc32)c(=O)n1-c1ccc(F)cc1)N1CCCc2ccccc21	/	.	.	.	?	.
CCC1=C(c2ccc(C)cc2)S(=O)(=O)N=C1N1CCC(C(=O)NCCc2ccc(Cl)cc2)CC1	/	10µM	.	.	13µM	13µM
O=C(Cn1c(=O)n(Cc2ccc(C(=O)NCc3ccc4c(c3)OCO4)cc2)c(=O)c2ccccc21)Nc1ccc(F)cc1F	/	?	.	25µM	.	.
COc1ccc(OC)c(S(=O)(=O)NCCCN2CCOCC2)c1	.	.	.	.	.	.
COCCNc1nc2cc(-c3ccccc3C)sc2c(=O)n1C	.	?	.	/	18.4µM	.
CC(=O)NC1(C(=O)O)CCCC1	.	.	.	.	.	.
CCOc1ccc(NC(=O)C(Cc2ccccc2)N2C(=O)c3cccc4cccc(c34)C2=O)cc1 (configuration not stated)	.	8.2µM	.	/	12µM	.
COc1ccc(SCC(=O)c2cc(C)c(OC(=S)N(C)C)c(C)c2)cc1	.	?	.	.	20.6µM	.
CC(C)[C@H](NC(=O)OC(C)(C)C)c1cc(C(=O)NCCO)c(N)s1	.	.	/	/	.	/
OCCN1CCN(c2nc(-c3ccccc3)c3cc(Cl)ccc3n2)CC1	-52.1	23.1µM	.	.	?	?
O=C(CSc1ccc(-c2cccs2)nn1)N1CCCCCC1	.	23µM	.	.	?	?
COc1ccc(/C=C/c2nc3ccccc3n2Cc2ccccc2OC)cc1	-201	8.2µM	.	.	7.3µM	.
CC(C(=O)Nc1ccc(OC(F)(F)F)cc1)N1Cc2ccccc2C1=O (configuration not stated)	/	.	.	.	.	.
COc1ccccc1NS(=O)(=O)c1ccc2oc(SCC(=O)N3CCNC3=O)nc2c1	.	?	.	.	3.7µM	.

Assay outcomes deposited in PubChem by National Center for Advancing Translational Sciences (NCATS).
